Experimental data as given in PubChem BioAssay.
A number with no mark means an inactive call. For some assays here: Entries with a potency or affinity are not part of this list. The source made the active and inactive calls. Unless noted, no rule for the calls is given here.

Key:
[1] = antimalarial activity against Dd2 strain (AID 2302;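 active = growth inhibition above 50% at the single 2 µM test dose, taken to imply half-maximal potency below 2 µM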;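 also: 0% = DMSO untreated growth and 100% = chloroquine plus artemisinin killed control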); conditions: P. falciparum Dd2 in RBCs, LDH growth readout, 72 h; at 2 µM; hits give high values
[2] = HepG2 cytotoxicity, primary screen, cytotoxicity control for P. falciparum antimalarial project, cell-based, ATP luminescence (AID 2303;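 active = inhibition above 50%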;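 also: 0% = DMSO wells and 100% = digitonin-killed cells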); conditions: HepG2 viability, 24-48 h, at 10 µM, hits give high values
[3] = target: L-lactate dehydrogenase (Plasmodium falciparum (isolate CDC / Honduras)) (UniProt Q27743); assay: PfLDH activity inhibition – cell lysate, 3D7 strain, counter-screen for P. falciparum growth inhibition project (AID 2304);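 also: 0% = vehicle and 100% = reference inhibitor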; conditions: P. falciparum 3D7 crude extract, LDH APAD/NBT absorbance; at 2 µM; hits give high values
[4] = inhibition of 3D7 malaria parasite growth – strain 3D7 (AID 2306);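 also: 0% = DMSO wells and 100% = chloroquine plus artemisinin control wells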; conditions: P. falciparum 3D7 erythrocytic growth, LDH absorbance, 72 h; at 2 µM; hits give high values
[5] = target: Calcium-dependent protein kinase 1 (Plasmodium falciparum (isolate 3D7)) (UniProt P62344); assay: PfCDPK1 kinase inhibitors, biochemical, TCAMS library (AID 1159585; cut-off not given, nearly all actives have IC50 up to about 0.98 µM;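 also: inhibitors leave more ATP so luminescence rises with inhibition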); conditions: recombinant PfCDPK1, Kinase-Glo ATP depletion luminescence
[6] = target: Plasmodium falciparum protein kinase 6 (PK6, PF3D7_1337100) (UniProt Q8IDW1); assay: PfPK6 kinase inhibitors, biochemical, TCAMS library (AID 1159586); conditions: recombinant PfPK6, Kinase-Glo ATP depletion luminescence
[7] = target: Protein kinase 7 (PK7), Plasmodium falciparum 3D7 (PF3D7_0213400) (UniProt Q7YTF7); assay: inhibition of Plasmodium PK7 catalytic activity – biochemical, TCAMS antimalarial set, Kinase-Glo luminescence (AID 1159587); conditions: recombinant PfPK7, Kinase-Glo ATP depletion luminescence
[8] = target: Calcium-dependent protein kinase 4 (Plasmodium falciparum (isolate 3D7)) (UniProt Q8IBS5); assay: PfCDPK4 kinase inhibitors, biochemical, TCAMS library (AID 1159588; cut-off not given, nearly all actives have IC50 up to about 0.91 µM); conditions: recombinant PfCDPK4, Kinase-Glo ATP depletion luminescence
Chain of Calcium-dependent protein kinase 4 (Plasmodium falciparum (isolate 3D7)) (Q8IBS5 whole entry, looked up): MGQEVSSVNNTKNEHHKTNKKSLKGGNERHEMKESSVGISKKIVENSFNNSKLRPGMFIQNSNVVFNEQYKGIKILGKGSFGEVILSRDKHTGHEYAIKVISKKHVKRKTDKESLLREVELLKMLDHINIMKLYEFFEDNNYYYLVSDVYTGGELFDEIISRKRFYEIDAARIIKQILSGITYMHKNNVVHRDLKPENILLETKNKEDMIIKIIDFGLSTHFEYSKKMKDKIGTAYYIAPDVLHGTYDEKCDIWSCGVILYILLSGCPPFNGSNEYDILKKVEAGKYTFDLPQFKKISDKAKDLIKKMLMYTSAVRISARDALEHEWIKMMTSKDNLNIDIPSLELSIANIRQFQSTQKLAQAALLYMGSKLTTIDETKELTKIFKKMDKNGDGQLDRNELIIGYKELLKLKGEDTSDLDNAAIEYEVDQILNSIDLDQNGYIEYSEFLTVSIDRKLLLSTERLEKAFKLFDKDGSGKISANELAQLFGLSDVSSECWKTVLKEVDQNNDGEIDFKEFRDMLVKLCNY

Chain of L-lactate dehydrogenase (Plasmodium falciparum (isolate CDC / Honduras)) (Q27743 whole entry, looked up): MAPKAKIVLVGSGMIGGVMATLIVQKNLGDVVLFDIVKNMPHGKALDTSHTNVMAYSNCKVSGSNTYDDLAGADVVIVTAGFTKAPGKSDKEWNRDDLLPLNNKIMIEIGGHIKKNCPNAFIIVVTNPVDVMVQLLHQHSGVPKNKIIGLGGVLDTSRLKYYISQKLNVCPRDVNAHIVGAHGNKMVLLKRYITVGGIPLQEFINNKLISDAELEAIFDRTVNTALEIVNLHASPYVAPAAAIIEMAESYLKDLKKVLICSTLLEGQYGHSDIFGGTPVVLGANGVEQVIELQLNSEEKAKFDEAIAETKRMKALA
Chain of Plasmodium falciparum protein kinase 6 (PK6, PF3D7_1337100) (Q8IDW1 1-305): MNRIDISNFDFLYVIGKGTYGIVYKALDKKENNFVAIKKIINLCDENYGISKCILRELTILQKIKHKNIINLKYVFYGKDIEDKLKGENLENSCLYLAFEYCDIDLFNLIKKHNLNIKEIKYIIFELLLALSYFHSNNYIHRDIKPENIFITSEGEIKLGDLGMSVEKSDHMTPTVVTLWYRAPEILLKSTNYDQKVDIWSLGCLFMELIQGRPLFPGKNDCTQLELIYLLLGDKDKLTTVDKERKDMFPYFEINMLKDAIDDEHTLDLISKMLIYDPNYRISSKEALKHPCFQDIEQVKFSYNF
Chain of Protein kinase 7 (PK7), Plasmodium falciparum 3D7 (PF3D7_0213400) (Q7YTF7 1-343): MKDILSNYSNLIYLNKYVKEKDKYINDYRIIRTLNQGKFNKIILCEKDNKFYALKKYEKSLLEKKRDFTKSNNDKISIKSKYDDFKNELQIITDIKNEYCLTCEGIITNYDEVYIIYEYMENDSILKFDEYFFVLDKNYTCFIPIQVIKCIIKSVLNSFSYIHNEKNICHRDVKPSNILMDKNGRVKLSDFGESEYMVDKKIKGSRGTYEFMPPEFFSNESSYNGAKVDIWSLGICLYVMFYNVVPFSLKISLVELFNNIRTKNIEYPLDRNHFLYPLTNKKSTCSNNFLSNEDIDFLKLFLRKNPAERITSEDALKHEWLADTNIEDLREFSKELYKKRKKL
Chain of Calcium-dependent protein kinase 1 (Plasmodium falciparum (isolate 3D7)) (P62344 whole entry, looked up): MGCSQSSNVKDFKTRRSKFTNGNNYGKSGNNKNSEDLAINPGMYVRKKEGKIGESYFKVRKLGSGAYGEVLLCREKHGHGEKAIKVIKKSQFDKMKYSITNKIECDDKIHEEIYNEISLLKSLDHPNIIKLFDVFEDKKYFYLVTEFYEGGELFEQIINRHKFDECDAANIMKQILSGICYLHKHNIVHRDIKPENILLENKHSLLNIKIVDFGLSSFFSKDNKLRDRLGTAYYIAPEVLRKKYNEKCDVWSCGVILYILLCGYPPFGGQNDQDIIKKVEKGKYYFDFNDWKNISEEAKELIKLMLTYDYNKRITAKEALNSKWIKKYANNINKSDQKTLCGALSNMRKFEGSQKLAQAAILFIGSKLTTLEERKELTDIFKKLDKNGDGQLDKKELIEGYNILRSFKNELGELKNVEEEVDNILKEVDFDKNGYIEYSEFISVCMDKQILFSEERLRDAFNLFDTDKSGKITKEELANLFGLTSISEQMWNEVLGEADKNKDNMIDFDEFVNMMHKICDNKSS

Row | Structure (SMILES) | growth inhibition [1] | inhibition [2] | inhibition [3] | growth inhibition [4] | outcome [5] | outcome [6] | outcome [7] | outcome [8]
1 | C1=CN(Cc2ccccc2)C=CC1=C1C=Nc2ccccc21 | 69% (active) | 8% | -3% | 90% (active) | inactive | inactive | inactive | inactive
2 | CN1CCCc2ccc(NC(=O)c3ccc(-c4cc(C(F)(F)F)nn4C)s3)cc2C1 | 34% | 16% | -1% | 88% (active) | inactive | inactive | inactive | inactive
3 | CCN(CC)CCN(Cc1ccc(-c2ccc(C(F)(F)F)cc2)cc1)C(=O)Cn1c(SCc2ccc(F)cc2)nc(=O)c2ccccc21 | 48% | 47% | 6% | 98% (active) | inactive | inactive | inactive | inactive
4 | CCCCN(CCCC)CCOc1cc2c(cc1OC)CCN2C(=O)/C=C/c1ccccc1Cl | 31% | 13% | 0% | 87% (active) | inactive | inactive | inactive | inactive
5 | Cc1cnn(-c2cccc(C(=O)NC3CCC(CCN4CCc5ccc(C#N)cc5CC4)CC3)c2)c1 (stereo not given) | 48% | 24% | -9% | 94% (active) | inactive | inactive | inactive | inactive
6 | c1ccc(CN2CCC(NCc3ccc(-c4ccc(CNCc5cccnc5)cn4)cc3)CC2)cc1 | 13% | -1% | -5% | 97% (active) | inactive | inactive | inactive | inactive
7 | O=C(NC1CCN(Cc2ccccc2)CC1)c1ccc(-c2nc3cc(Cl)c(Cl)cc3[nH]2)s1 | 99% (active) | 17% | -1% | 103% (active) | inactive | inactive | inactive | inactive
8 | CC(C)NCc1ccc(-c2ccc(-c3nc4ccc(C(F)(F)F)cc4[nH]3)s2)cc1 | 94% (active) | 30% | 1% | 101% (active) | inactive | inactive | inactive | inactive
9 | CC(C)c1ccc(NC(=S)NN=Cc2ccccn2)cc1 | 98% (active) | 47% | -12% | 100% (active) | inactive | inactive | inactive | inactive
10 | O=C(Cc1ccccc1)NC(c1ccco1)c1cc(Cl)c2cccnc2c1O (stereo not given) | 93% (active) | 44% | -1% | 89% (active) | inactive | inactive | inactive | inactive
11 | O=C(NCCCCN1CCC(c2ccc3c(c2OC(=O)c2ccc(NC(=O)c4ccc(Cl)cc4)cc2)CCCC3)CC1)c1ccc(NC(=O)c2ccc(Cl)cc2)cc1 | 99% (active) | 62% (active) | -2% | 101% (active) | inactive | inactive | inactive | inactive
12 | O=C(Nc1cc(Cl)ccc1O)c1cc(-c2ccccc2O)no1 | 79% (active) | -7% | 2% | 95% (active) | inactive | inactive | inactive | inactive
13 | COc1cc(Cc2cnc(N)nc2N)cc(OC)c1OCCNC(=O)[C@@H](N)CCC(=O)O | -4% | -1% | -6% | 96% (active) | inactive | inactive | inactive | inactive
14 | O=C(Nc1ccc(-c2nc3ccccc3[nH]2)cc1)c1ccc(Cl)s1 | 34% | 16% | 4% | 99% (active) | inactive | inactive | inactive | inactive
15 | CCCNCc1ccc(-c2ccc(CN(CCOC)C(=O)COc3ccccc3Cl)cc2)nc1 | 29% | -1% | -2% | 96% (active) | inactive | inactive | inactive | inactive
16 | NCCC(=O)Nc1ccc(-c2cnc3[nH]cc(-c4ccc(C(=O)O)cc4)c3c2)cn1 | 67% (active) | -8% | 3% | 99% (active) | inactive | inactive | inactive | inactive
17 | Clc1ccc(C2CCN(CCCOc3ccc4c(c3)CCNCC4)CC2)cc1 | 28% | 93% (active) | -8% | 98% (active) | inactive | inactive | inactive | inactive
18 | Cc1cc(F)ccc1-c1nc(NCC(O)CNCCc2ccccc2)nc2c1ccc(=O)n2-c1c(F)cccc1F (stereo not given) | 100% (active) | 25% | -5% | 100% (active) | inactive | inactive | inactive | inactive
19 | COc1ccc(-c2ccc(NC(=O)c3cccs3)cc2)cc1CN1CCCN(C)CC1 | 30% | 31% | 4% | 100% (active) | inactive | inactive | inactive | inactive
20 | c1ccc(C2=NN=C(c3ccccn3)[C@H]3[C@H]4C[C@@H]([C@@H]23)[C@@H]2[C@H]4[C@H]3C[C@@H]2c2ccccc23)nc1 | 77% (active) | 39% | -3% | 98% (active) | inactive | inactive | inactive | inactive

Row | Structure (SMILES) | growth inhibition [1] | inhibition [2] | inhibition [3] | growth inhibition [4] | outcome [5] | outcome [6] | outcome [7] | outcome [8]
21 | CC1CC(C)CN(CCCNc2ccc(C(=O)Nc3ccc(C(F)(F)F)cc3)cc2[N+](=O)[O-])C1 (stereo not given) | 99% (active) | 31% | -2% | 101% (active) | inactive | inactive | inactive | inactive
22 | COc1ccc(-c2cnc(N)c(-c3nc4ccc(Br)cc4[nH]3)c2)cc1 | 3% | 42% | 2% | 100% (active) | inactive | inactive | inactive | inactive
23 | CC1CCCCN1CCCNc1ncc2c(-c3ccc(NC(=O)Nc4cc(C(F)(F)F)ccc4F)c(F)c3)nn(C)c2n1 (stereo not given) | 97% (active) | 27% | 2% | 101% (active) | inactive | inactive | inactive | inactive
24 | COc1ccc(NC(=O)NC2CCN(c3ccnc4cc(Cl)ccc34)C2)cc1 (stereo not given) | 69% (active) | 10% | -2% | 101% (active) | inactive | inactive | inactive | inactive
25 | COc1ccc(NC(=O)/C=C/c2ccc(Cl)c(Cl)c2)cc1N1CCN(C)CC1 | 20% | 23% | -3% | 90% (active) | inactive | inactive | inactive | inactive
26 | COc1ccc(-c2ccc(NC(=O)c3ccc(Cl)cc3)cc2)cc1CN1CCCN(C)CC1 | 61% (active) | 27% | 2% | 93% (active) | inactive | inactive | inactive | inactive
27 | Cc1csc(-c2nonc2NC(=O)COc2ccccc2C(C)C)n1 | 85% (active) | 14% | -1% | 90% (active) | inactive | inactive | inactive | inactive
28 | CCNC[C@H]1CCCN1CCOc1ccc(-n2cnc3cc(-c4ccc(Cl)cc4)sc3c2=O)cc1OC | 39% | 53% (active) | -11% | 97% (active) | inactive | inactive | inactive | inactive
29 | O=C(c1ccc(-c2cccc(-c3nc4ccc(C(F)(F)F)cc4[nH]3)c2)cc1)N1CCCCC1CN1CCC(O)C1 (stereo not given) | 98% (active) | 29% | -11% | 100% (active) | inactive | inactive | inactive | inactive
30 | Cc1ccoc1C(=O)Nc1cccc(-c2cccc(-c3nc4c(C)cccc4[nH]3)c2)c1 | 79% (active) | 17% | -3% | 101% (active) | inactive | inactive | inactive | inactive
31 | COc1cc2nc(N3CCC(CNC(=O)c4cccc5cccnc45)CC3)nc(N)c2cc1OC | 33% | 34% | -2% | 99% (active) | inactive | inactive | inactive | inactive
32 | CCCC(CNCc1cccc(OC(F)(F)C(F)F)c1)CNc1cc(=O)c2ccccc2[nH]1 (stereo not given) | 94% (active) | -1% | 1% | 101% (active) | inactive | inactive | inactive | inactive
33 | CCc1cn2c3c(cc(C(=O)N[C@@H](Cc4cccc(F)c4)[C@H](O)CNC4CCOCC4)cc13)N(C)S(=O)(=O)CC2 | 97% (active) | -2% | -2% | 97% (active) | inactive | inactive | inactive | inactive
34 | O=[N+]([O-])c1ccc(NC(=NCCOc2ccccc2)Nc2ccccc2Br)c(O)c1 | 70% (active) | 6% | -9% | 88% (active) | inactive | inactive | inactive | inactive
35 | Cc1ccccc1CN1CCCN(Cc2ccc(C(=O)Nc3ccc(Cl)cc3)cc2)CC1 | 15% | 48% | 3% | 93% (active) | inactive | inactive | inactive | inactive
36 | COc1cc(F)c2ncc(C#N)c(CCN3CCC(NCc4ccc5c(c4)OCCO5)CC3)c2c1 | 59% (active) | 5% | -7% | 97% (active) | inactive | inactive | inactive | inactive
37 | COc1cc2c(cc1N1C[C@@H](C)N[C@@H](C)C1)N(C(=O)c1ccc(-c3ccc(-c4ncc[nH]4)cc3C)cc1)CC2 | 58% (active) | 7% | -2% | 98% (active) | inactive | inactive | inactive | inactive
38 | N#Cc1ccc(N2CCN(Cc3ccc(-c4ccc(-c5nc6ccc(C(F)(F)F)cc6[nH]5)s4)cc3)CC2)nc1 | 73% (active) | 13% | 4% | 100% (active) | inactive | inactive | inactive | inactive
39 | FC(F)(F)c1ccc2c(NCCc3ccccc3)ccnc2c1 | 9% | 14% | 0% | 87% (active) | inactive | inactive | inactive | inactive
40 | O=C(C=Cc1ccc(Cl)c(Cl)c1)NCCCCCN1CCC(CCNS(=O)(=O)c2ccc(Br)cc2)CC1 | -1% | 58% (active) | 5% | 91% (active) | inactive | inactive | inactive | inactive
